Reference: PubChem BioAssay (Tox21)
Inconclusive results are not listed. Calls of active or inactive are those of the source. Unless noted, calls come from the whole dose curve; as a rule, active = well fitted curve in the direction sought with a large enough effect in the repeat runs; inconclusive = weak or mixed curves; inactive = no such curve, though single readings can be large; an effect the other way counts as inactive or inconclusive.

What was measured:
[1] = Human pregnane X receptor (PXR) small molecule agonists, qHTS cell viability counter screen (AID 1346977); note: nearly all actives have a fitted effect of over 50% in size; note: potency is the fitted concentration of half-maximal effect
In short: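 After a 5hr pre-incubation, PXR-Luc HepG2 cells received compounds plus positive control in DMSO and were kept 24hr at 37C. Cell viability was quantified by fluorescence from CellTiter-Fluor added for the final hour.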

[2] = Caspase-3/7 induction in HepG2 cells by small molecules, qHTS assay (AID 1346978); note: nearly all actives have a fitted effect of over 15% in size; note: potency is the fitted concentration of half-maximal effect
In short: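 Wild-type HepG2 cells, 2,000/well, settled 5 hr at 37 C and 5% CO2, then compound-treated for 17 hr; caspase-3/7 activity read by luminescent Caspase-Glo 3/7 after 30 min at room temperature.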

[3] = Caspase-3/7 induction in CHO-K1 cells by small molecules, qHTS cell viability counter screen (AID 1346979); note: nearly all actives have a fitted effect of over 35% in size; note: potency is the fitted concentration of half-maximal effect
In short: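 Multiplexed with Caspase-Glo 3/7 in CHO-K1 cells, this counter screen added CellTiter-Fluor after 16hr of compound exposure and recorded fluorescence 1hr later.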

[4] = Caspase-3/7 induction in CHO-K1 cells by small molecules, qHTS assay (AID 1346980); note: nearly all actives have a fitted effect of over 15% in size; note: potency is the fitted concentration of half-maximal effect
In short: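 Wild-type CHO-K1 cells exposed to compounds for 17hr at 37 C, 5% CO2. Caspase-3/7 activity then measured by Caspase-Glo 3/7 luminescence after 30min at room temperature.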

[5] = Caspase-3/7 induction in HepG2 cells by small molecules, qHTS cell viability counter screen (AID 1346981); note: nearly all actives have a fitted effect of over 30% in size; note: potency is the fitted concentration of half-maximal effect
In short: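 Wild-type HepG2 cells (2,000/well) were allowed to settle for 5 hr at 37 C, 5% CO2, then dosed with compounds in DMSO by pin transfer. After 16 hr at 37 C, CellTiter-Fluor was added and fluorescence read 1 hr later.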

[6] = target: Nuclear receptor subfamily 1 group I member 2 (Homo sapiens) (UniProt O75469); test: Human pregnane X receptor (PXR) small molecule agonists, qHTS assay (AID 1346982); note: nearly all actives have a fitted effect of over 35% in size; note: potency is the fitted concentration of half-maximal effect
In short: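 PXR-Luc HepG2 cells (CYP3A4 promoter-driven luciferase) were seeded in medium with 5% charcoal-stripped FBS, left 5 hr at 37 C, then exposed to compounds in DMSO for 24 hr. Luminescence was read after ONE-Glo addition.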

[7] = target: Acetylcholinesterase (Homo sapiens) (UniProt P22303); test: Acetylcholinesterase (AChE) small molecule antagonists: colormetric cell-based qHTS assay (AID 1347395; calls by dose curve; note: nearly all actives have a fitted effect of over 30% in size; note: potency is the fitted concentration of half-maximal effect)
In short: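 In this cell-based qHTS, attached SH-SY5Y cells were treated with test chemicals for 30 min, after which acetylthiocholine hydrolysis was followed by DTNB colour development over 90 min at 37 C.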

[8] = target: Acetylcholinesterase (Homo sapiens) (UniProt P22303); test: Acetylcholinesterase (AChE) small molecule antagonists: enzyme-based qHTS assay (AID 1347397; calls by dose curve; note: nearly all actives have a fitted effect of over 55% in size; note: potency is the fitted concentration of half-maximal effect); conditions: Potency: AChE enzyme activity inhibition
In short: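 Enzyme inhibition was scored from DTNB-detected thiocholine formed by recombinant human AChE acting on acetylthiocholine. The 30 min compound preincubation and 10 min substrate reaction were both run at room temperature, with DMSO as vehicle control.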

[9] = target: Acetylcholinesterase (Homo sapiens) (UniProt P22303); test: Acetylcholinesterase (AChE) small molecule antagonists: fluorescence cell-based qHTS assay (AID 1347398; calls by dose curve; note: nearly all actives have a fitted effect of over 50% in size; note: potency is the fitted concentration of half-maximal effect); conditions: Potency: AChE activity
In short: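 Endogenous acetylcholinesterase of SH-SY5Y neuroblastoma cells is measured in situ. After overnight attachment and 30 min compound exposure, cells receive acetylthiocholine and Thiolite Green; fluorescence is read after 40 min at room temperature.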

[10] = target: Acetylcholinesterase (Homo sapiens) (UniProt P22303); test: Acetylcholinesterase (AChE) small molecule antagonists: enzyme-based qHTS assay with human liver microsomes (AID 1347399; calls by dose curve; note: nearly all actives have a fitted effect of over 60% in size); conditions: Potency: qHTS inhibition
In short: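 Recombinant human AChE (50 mU/mL in the enzyme mix) and human liver microsomes (0.25 mg/mL final) were preincubated with compound and NADPH (0.25 mg/mL final) for 30 min at 37 C. Acetylthiocholine/DTNB was then added; thiocholine was read colorimetrically after 10 min at room temperature.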

[11] = target: Cytochrome P450 2D6 (Homo sapiens) (UniProt P10635); test: Cytochrome P450 Family 2 Subfamily D Member 6 (CYP2D6) small molecule antagonists: luciferase reporter qHTS assay (AID 1671196); note: nearly all actives have a fitted effect of over 50% in size; note: potency is the fitted concentration of half-maximal effect; for activity change, negative = inhibition: series mostly up to about 120 µM
In short: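 CYP2D6 enzyme–substrate mix was held with compound for 10 min at room temperature, then NADPH regeneration solution was added and the reaction ran 1 h at room temperature. Luciferin product was detected by luminescence after 20 min with detection reagent.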

[12] = target: Cytochrome P450 2C19 (Homo sapiens) (UniProt P33261); test: Cytochrome P450 Family 2 Subfamily C Member 19 (CYP2C19) small molecule antagonists: luciferase reporter qHTS assay (AID 1671197); note: nearly all actives have a fitted effect of over 65% in size; note: potency is the fitted concentration of half-maximal effect; for activity change, negative = inhibition: series mostly up to about 120 µM
In short: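 Quantitative high-throughput screen of the Tox21 library using CYP2C19 with proluciferin substrate. Reaction: NADPH regeneration, 37C, 1 h, after 10 min compound preincubation at room temperature. Readout: luminescence.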

[13] = target: Cytochrome P450 2C9 (Homo sapiens) (UniProt P11712); test: Cytochrome P450 Family 2 Subfamily C Member 9 (CYP2C9) small molecule antagonists: luciferase reporter qHTS assay (AID 1671198); note: nearly all actives have a fitted effect of over 50% in size; note: potency is the fitted concentration of half-maximal effect; for activity change, negative = inhibition: series mostly up to about 120 µM
In short: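 P450-Glo proluciferin substrate with CYP2C9 enzyme; 10 min RT preincubation, then NADPH regeneration 1 h at 37C; luciferin detection reagent 20 min RT, luminescence in relative luminescence units.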

[14] = target: Voltage-gated inwardly rectifying potassium channel KCNH2 (Homo sapiens) (UniProt Q12809); test: Human Ether-a-go-go-Related Gene (hERG) channel small molecule antagonists: fluorescence cell-based qHTS assay (AID 1671200); note: nearly all actives have a fitted effect of over 50% in size; note: potency is the fitted concentration of half-maximal effect;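 for activity change, negative = inhibition: hERG-expressing U2OS cells given a thallium stimulus after FluxOR II dye loading; series mostly up to about 77 µM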
In short: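 Cell line hERG-U2OS; dye FluxOR II, 1 h RT dark; Tl+ stimulus; ex 480/em 540 nm, read each second for 2 min.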

[15] = target: Cytochrome P450 1A2 (Homo sapiens) (UniProt P05177); test: Cytochrome P450 Family 1 Subfamily A Member 2 (CYP1A2) small molecule antagonists: luciferase reporter qHTS assay (AID 1671199); note: nearly all actives have a fitted effect of over 50% in size; note: potency is the fitted concentration of half-maximal effect; for activity change, negative = inhibition: series mostly up to about 120 µM
In short: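 Human CYP1A2 activity measured with a P450-Glo proluciferin substrate; compounds in DMSO preincubated 10 min at room temperature with enzyme-substrate mix, then NADPH regeneration system added for 1 h. Luciferin detection reagent, 20 min, luminescence read.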

[16] = target: Cytochrome P450 3A4 (Homo sapiens) (UniProt P08684); test: Cytochrome P450 Family 3 Subfamily A Member 4 (CYP3A4) small molecule antagonists: luciferase reporter qHTS assay (AID 1671201); note: nearly all actives have a fitted effect of over 50% in size; note: potency is the fitted concentration of half-maximal effect; for activity change, negative = inhibition: series mostly up to about 120 µM
In short: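 Room-temperature assay throughout: 10 min compound–enzyme/substrate preincubation, 1 h reaction after NADPH regeneration solution, 20 min detection. Luciferin formed from proluciferin substrate is quantified by luminescence.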
% is set by controls: 0 for no effect and ±100 for the full control effect.

Chain of Cytochrome P450 2D6 (Homo sapiens) (P10635 whole entry, looked up): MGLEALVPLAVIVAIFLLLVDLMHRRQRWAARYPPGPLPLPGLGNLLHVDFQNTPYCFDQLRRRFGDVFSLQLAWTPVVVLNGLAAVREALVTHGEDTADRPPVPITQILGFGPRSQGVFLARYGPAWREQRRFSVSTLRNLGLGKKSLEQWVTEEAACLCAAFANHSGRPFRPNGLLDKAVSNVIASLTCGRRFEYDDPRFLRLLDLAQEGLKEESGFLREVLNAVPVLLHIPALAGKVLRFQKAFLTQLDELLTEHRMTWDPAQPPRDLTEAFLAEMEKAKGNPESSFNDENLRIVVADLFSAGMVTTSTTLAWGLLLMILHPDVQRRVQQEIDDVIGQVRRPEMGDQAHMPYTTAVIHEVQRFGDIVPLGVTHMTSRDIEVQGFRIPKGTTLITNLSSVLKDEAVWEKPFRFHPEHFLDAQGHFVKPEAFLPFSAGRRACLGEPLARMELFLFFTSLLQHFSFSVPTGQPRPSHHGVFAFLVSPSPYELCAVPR
Chain of Nuclear receptor subfamily 1 group I member 2 (Homo sapiens) (O75469 whole entry, looked up): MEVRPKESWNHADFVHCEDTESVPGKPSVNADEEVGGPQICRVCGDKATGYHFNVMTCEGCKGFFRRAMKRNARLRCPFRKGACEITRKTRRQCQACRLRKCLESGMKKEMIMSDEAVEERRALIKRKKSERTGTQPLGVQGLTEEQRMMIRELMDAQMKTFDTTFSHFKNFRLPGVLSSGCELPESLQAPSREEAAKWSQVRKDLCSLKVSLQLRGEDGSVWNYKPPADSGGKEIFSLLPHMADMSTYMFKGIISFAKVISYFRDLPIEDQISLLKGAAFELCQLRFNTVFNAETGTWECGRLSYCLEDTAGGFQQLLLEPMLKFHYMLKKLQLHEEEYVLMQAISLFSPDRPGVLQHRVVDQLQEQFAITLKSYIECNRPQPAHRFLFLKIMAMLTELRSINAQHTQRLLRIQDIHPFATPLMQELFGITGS
Chain of Cytochrome P450 1A2 (Homo sapiens) (P05177 whole entry, looked up): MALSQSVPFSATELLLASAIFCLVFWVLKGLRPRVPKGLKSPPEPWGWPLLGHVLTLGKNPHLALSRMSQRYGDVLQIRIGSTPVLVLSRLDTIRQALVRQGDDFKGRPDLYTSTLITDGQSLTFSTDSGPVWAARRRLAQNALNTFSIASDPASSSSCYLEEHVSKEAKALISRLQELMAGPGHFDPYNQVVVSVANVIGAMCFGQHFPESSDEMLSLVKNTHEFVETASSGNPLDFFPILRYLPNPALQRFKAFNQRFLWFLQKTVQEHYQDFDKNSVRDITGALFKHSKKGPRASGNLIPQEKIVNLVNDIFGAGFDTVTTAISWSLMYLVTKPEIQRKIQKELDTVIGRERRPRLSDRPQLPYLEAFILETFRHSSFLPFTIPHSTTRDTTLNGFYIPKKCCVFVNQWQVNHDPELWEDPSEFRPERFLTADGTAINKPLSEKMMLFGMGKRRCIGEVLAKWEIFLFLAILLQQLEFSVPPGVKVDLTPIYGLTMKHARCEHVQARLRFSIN
Chain of Voltage-gated inwardly rectifying potassium channel KCNH2 (Homo sapiens) (Q12809 whole entry, looked up): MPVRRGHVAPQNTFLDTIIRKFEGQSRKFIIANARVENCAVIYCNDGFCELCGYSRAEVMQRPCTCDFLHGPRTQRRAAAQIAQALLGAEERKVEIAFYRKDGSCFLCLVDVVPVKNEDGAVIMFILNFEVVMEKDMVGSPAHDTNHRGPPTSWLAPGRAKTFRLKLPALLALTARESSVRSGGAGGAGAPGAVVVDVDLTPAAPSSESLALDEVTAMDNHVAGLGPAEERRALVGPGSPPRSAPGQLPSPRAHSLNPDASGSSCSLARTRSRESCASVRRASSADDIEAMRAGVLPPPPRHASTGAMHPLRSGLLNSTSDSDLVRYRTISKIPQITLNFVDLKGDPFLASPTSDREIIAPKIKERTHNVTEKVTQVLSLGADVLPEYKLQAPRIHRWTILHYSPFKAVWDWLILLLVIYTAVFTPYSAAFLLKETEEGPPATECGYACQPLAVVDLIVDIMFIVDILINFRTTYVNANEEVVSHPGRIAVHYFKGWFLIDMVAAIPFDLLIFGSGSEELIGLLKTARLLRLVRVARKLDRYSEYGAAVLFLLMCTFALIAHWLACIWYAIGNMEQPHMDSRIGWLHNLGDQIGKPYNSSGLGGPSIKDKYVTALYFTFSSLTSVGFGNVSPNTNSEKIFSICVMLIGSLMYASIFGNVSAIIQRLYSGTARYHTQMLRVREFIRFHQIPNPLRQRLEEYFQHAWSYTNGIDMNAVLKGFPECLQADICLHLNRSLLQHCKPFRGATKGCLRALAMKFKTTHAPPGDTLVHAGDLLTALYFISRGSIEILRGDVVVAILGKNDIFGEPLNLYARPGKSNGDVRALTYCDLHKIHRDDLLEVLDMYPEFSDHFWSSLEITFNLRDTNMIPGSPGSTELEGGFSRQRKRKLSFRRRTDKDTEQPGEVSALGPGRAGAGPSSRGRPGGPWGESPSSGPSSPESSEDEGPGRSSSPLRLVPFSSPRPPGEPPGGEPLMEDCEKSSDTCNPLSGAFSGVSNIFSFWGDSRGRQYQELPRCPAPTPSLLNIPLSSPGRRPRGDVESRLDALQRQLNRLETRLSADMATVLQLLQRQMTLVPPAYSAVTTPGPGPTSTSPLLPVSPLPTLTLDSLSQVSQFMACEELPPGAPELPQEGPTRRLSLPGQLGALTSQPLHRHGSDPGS
Chain of Cytochrome P450 2C9 (Homo sapiens) (P11712 whole entry, looked up): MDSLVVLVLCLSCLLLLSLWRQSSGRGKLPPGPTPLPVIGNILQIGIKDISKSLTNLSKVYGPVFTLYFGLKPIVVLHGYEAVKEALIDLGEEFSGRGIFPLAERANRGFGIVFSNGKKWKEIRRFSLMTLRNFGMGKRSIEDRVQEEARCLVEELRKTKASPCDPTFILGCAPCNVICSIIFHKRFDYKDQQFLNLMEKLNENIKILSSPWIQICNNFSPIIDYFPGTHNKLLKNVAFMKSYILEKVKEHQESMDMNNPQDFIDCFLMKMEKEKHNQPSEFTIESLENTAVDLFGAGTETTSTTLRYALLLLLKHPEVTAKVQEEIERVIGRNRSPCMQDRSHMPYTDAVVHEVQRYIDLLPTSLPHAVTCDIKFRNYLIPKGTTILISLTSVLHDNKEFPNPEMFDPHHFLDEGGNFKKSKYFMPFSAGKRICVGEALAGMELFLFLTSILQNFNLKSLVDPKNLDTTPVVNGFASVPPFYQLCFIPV
Chain of Acetylcholinesterase (Homo sapiens) (P22303 whole entry, looked up): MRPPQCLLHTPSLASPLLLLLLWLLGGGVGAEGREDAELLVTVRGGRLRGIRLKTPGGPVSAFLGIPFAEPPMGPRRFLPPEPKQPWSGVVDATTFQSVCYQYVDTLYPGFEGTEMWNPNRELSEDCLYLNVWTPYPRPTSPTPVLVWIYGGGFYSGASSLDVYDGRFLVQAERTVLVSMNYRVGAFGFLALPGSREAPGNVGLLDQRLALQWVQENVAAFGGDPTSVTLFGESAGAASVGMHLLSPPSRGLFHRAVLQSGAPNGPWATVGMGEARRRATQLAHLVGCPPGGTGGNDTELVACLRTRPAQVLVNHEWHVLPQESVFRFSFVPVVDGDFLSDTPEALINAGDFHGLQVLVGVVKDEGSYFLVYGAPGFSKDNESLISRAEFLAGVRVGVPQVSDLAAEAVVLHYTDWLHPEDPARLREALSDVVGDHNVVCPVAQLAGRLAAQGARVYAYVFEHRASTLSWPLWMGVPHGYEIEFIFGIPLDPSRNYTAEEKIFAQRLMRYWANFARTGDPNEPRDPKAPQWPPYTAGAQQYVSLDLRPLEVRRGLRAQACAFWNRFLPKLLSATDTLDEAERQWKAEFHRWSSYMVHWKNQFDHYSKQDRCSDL
Chain of Cytochrome P450 3A4 (Homo sapiens) (P08684 whole entry, looked up): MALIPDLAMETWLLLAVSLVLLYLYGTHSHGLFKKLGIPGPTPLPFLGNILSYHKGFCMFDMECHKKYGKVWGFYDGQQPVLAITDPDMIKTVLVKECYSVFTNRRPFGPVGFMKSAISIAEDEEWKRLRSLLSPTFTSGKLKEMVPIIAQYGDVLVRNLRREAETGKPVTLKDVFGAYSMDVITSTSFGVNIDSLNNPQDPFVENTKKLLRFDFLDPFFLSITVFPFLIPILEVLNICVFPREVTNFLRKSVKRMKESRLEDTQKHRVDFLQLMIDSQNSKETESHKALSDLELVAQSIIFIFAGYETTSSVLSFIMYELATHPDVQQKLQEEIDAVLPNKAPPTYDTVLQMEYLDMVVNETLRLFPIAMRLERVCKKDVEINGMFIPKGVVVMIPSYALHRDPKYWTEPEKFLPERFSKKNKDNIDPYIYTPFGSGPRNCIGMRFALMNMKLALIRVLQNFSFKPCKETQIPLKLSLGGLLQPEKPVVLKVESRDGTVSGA
Chain of Cytochrome P450 2C19 (Homo sapiens) (P33261 whole entry, looked up): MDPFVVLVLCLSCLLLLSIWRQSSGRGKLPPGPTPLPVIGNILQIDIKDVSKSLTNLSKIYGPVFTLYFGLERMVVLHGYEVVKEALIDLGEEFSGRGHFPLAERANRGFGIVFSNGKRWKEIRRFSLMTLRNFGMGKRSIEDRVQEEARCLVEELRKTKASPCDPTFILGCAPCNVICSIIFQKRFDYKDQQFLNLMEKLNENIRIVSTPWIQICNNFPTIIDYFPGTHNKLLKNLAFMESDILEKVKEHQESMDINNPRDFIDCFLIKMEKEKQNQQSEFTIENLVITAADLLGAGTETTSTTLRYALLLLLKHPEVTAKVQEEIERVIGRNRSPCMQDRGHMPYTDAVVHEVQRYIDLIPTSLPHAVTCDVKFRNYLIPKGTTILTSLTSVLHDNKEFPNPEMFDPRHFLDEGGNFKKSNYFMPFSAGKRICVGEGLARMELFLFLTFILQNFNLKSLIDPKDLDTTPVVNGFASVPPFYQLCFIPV

COC(=O)C(C)N(C(=O)c1ccco1)c1c(C)cccc1C (stereo not drawn)
inactive: Potency [1] | Potency [2] | Potency [3] | Potency [4] | Potency [5] | Potency [7] | Potency [8] | Potency [9] | Potency [10] | Potency [11] | Potency [14]
active: Potency [6] 10.9 µM | Potency [12] 11.2 µM | Potency [13] 31.7 µM

CN(C)c1ccc(N)cc1
inactive: Potency [2] | Potency [4] | Potency [10]
active: Potency [1] 42.2 µM | Potency [3] 42.2 µM | Potency [5] 47.4 µM | Potency [6] 8.42 µM | Potency [7] 12.3 µM | Potency [8] 61.8 µM | Potency [9] 11 µM | Potency [11] 24.6 µM | Potency [12] 7.78 µM | Potency [13] 31 µM | Potency [15] 12.3 µM | Potency [16] 19.5 µM

COc1cnc(OC)n2nc(NS(=O)(=O)c3c(OCC(F)F)cccc3C(F)(F)F)nc12
active: Potency [13] 35.6 µM
inactive: Potency [1] | Potency [2] | Potency [3] | Potency [4] | Potency [5] | Potency [6] | Potency [7] | Potency [8] | Potency [9] | Potency [10] | Potency [11] | Potency [14]

CCNc1nc(NC(C)C(C)C)nc(SC)n1 (stereo not drawn)
inactive: Potency [1] | Potency [2] | Potency [3] | Potency [4] | Potency [5] | Potency [7] | Potency [8] | Potency [9] | Potency [10] | Potency [11] | Potency [14] | Potency [16]
active: Potency [6] 30.6 µM | Potency [12] 39.9 µM | Potency [15] 25.2 µM

Cc1c([N+](=O)[O-])cc2c(c1[N+](=O)[O-])C(C)(C)CC2(C)C
inactive: Potency [1] | Potency [2] | Potency [3] | Potency [4] | Potency [5] | Potency [7] | Potency [8] | Potency [9] | Potency [10] | Potency [11] | Potency [12] | Potency [16]
active: Potency [6] 54.5 µM | Potency [15] 8.94 µM

CSC(C)(C)/C=N/O
inactive: Potency [1] | Potency [2] | Potency [3] | Potency [4] | Potency [5] | Potency [6] | Potency [7] | Potency [8] | Potency [9] | Potency [10] | Potency [11] | Potency [13] | Potency [15] | Potency [14]

Cc1cnc2c(C(=O)O)c(Cl)ccc2c1
inactive: Potency [1] | Potency [2] | Potency [3] | Potency [4] | Potency [5] | Potency [6] | Potency [7] | Potency [8] | Potency [9] | Potency [10] | Potency [11] | Potency [12] | Potency [13] | Potency [14] | Potency [16]

O=C(CCCCl)c1ccc(F)cc1
inactive: Potency [1] | Potency [2] | Potency [3] | Potency [4] | Potency [5] | Potency [6] | Potency [7] | Potency [8] | Potency [9] | Potency [10] | Potency [11] | Potency [13] | Potency [14] | Potency [16]
active: Potency [15] 11.5 µM

N#CC(C#N)=NNc1cccc(Cl)c1
active: Potency [1] 3.86 µM | Potency [3] 3.86 µM | Potency [5] 24.3 µM | Potency [11] 63.3 µM | Potency [12] 79.6 µM | Potency [13] 8.94 µM | Potency [15] 8.94 µM | Potency [16] 11.2 µM
inactive: Potency [2] | Potency [4] | Potency [6] | Potency [7] | Potency [8] | Potency [9] | Potency [10]

CCCCON=O
inactive: Potency [1] | Potency [2] | Potency [3] | Potency [4] | Potency [5] | Potency [6] | Potency [7] | Potency [8] | Potency [9] | Potency [10] | Potency [11] | Potency [13] | Potency [15] | Potency [14] | Potency [16]

[O]=[Cr][O][Cr]=[O]
inactive: Potency [1] | Potency [2] | Potency [3] | Potency [4] | Potency [5] | Potency [6] | Potency [7] | Potency [8] | Potency [9] | Potency [10] | Potency [13] | Potency [14] | Potency [16]
active: Potency [11] 2.58 µM

COC(=O)c1ccccc1S(=O)(=O)NC(=O)Nc1nc(C)nc(OC)n1
inactive: Potency [1] | Potency [2] | Potency [3] | Potency [4] | Potency [5] | Potency [6] | Potency [7] | Potency [8] | Potency [9] | Potency [10] | Potency [14] | Potency [16]
active: Potency [11] 8.88 µM | Potency [12] 35.3 µM

Brc1cccc(-c2ccccc2)c1
inactive: Potency [1] | Potency [2] | Potency [3] | Potency [4] | Potency [5] | Potency [7] | Potency [8] | Potency [9] | Potency [10] | Potency [11] | Potency [12] | Potency [14] | Potency [16]
active: Potency [6] 24.5 µM | Potency [15] 12.7 µM

COc1nc(C)nc(NC(=O)NS(=O)(=O)c2ccccc2Cl)n1
inactive: Potency [1] | Potency [2] | Potency [3] | Potency [4] | Potency [5] | Potency [6] | Potency [7] | Potency [8] | Potency [9] | Potency [10] | Potency [11] | Potency [12] | Potency [13] | Potency [14] | Potency [16]

CCC[CH2][Sn]([CH2]CCC)([CH2]CCC)[O][Sn]([CH2]CCC)([CH2]CCC)[CH2]CCC
inactive: activity, negative = inhibition [7] -0.727% [at 10.5 µM] | activity change, negative = inhibition [8] -1.88% [at 10.5 µM] | activity change, negative = inhibition [9] 2.81% [at 10.5 µM] | activity change, negative = inhibition [10] 0.495% [at 10.5 µM] | activity change, negative = inhibition [15] -6.75% [at 10.5 µM] | activity change, negative = inhibition [16] -17.7% [at 10.5 µM]
active: Potency [1] 0.533 µM | Potency [2] 2.38 µM | Potency [3] 0.336 µM | Potency [4] 671 nM | Potency [5] 1.34 µM | Potency [6] 0.238 µM | Potency [11] 0.155 µM | Potency [12] 0.981 µM | Potency [14] 1.7 µM
